Among all 310,000 compounds or so, about 3,900 (1.3%) were called active. The sample holds actives, similar compounds and a random draw of the others, so the mix is not that of the screen.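 Rule for the calls: active = compounds whose thallium flux B-score, printed positive for inhibition, exceeds three library SD while starting fluorescence stays within three; inactive = the rest.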

In the experiment the target is Potassium voltage-gated channel subfamily KQT member 1 (Homo sapiens) (UniProt P51787). Put plainly: KCNQ1 potassium current blockers – cell-based, thallium flux, high-throughput, primary screen (AID 2642).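 Note: channel opened by potassium depolarization with thallium stimulus after 20 min compound exposure.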 Particulars: CHO-K1 KCNQ1, FluxOR thallium flux fluorescence, at 10 µM; stronger effect = higher value.
Sequence of Potassium voltage-gated channel subfamily KQT member 1 (Homo sapiens) (P51787 whole entry, looked up): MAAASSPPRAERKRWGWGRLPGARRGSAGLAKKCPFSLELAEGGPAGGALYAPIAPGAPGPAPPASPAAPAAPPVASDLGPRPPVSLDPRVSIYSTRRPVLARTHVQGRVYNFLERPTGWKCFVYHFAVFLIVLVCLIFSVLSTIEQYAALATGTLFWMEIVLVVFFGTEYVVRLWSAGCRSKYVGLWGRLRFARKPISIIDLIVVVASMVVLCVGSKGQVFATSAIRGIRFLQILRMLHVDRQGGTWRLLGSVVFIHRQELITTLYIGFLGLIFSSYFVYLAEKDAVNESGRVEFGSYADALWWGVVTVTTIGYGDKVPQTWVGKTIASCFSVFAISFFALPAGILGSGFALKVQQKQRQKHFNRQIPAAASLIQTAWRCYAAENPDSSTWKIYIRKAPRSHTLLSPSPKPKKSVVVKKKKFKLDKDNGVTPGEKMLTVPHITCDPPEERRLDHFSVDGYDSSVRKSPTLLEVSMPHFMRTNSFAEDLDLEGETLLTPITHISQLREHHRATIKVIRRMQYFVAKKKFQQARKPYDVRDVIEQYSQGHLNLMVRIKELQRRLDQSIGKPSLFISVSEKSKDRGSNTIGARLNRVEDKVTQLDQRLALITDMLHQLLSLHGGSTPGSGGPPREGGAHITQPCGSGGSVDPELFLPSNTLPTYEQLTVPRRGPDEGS
For the compound `CCOC(=O)c1ccc(NC(=O)Cn2cnc3cc(C)c(C)cc32)cc1`, the B-score is 7 (active).
With `COc1ccc(-c2csc3ncnc(N4CCN(S(=O)(=O)c5cccc(F)c5)CC4)c23)cc1`, the B-score was 6 (active).
`CCOc1ccc(N/C(N)=N/c2nc(C)c(C)c(=O)[nH]2)cc1`: the B-score result was “inactive”.
In the case of `CC1CCC(NC(=O)C2c3ccccc3C(=O)N2Cc2ccc3c(c2)OCO3)CC1` (stereo not drawn), the B-score result was “inactive”.
In the case of `CN(C)CCN(C(=O)C1CCCCC1)c1nc2cc3c(cc2s1)OCO3`, the B-score entry is “inactive”.
As to `Cn1nccc1C(=O)NC1CCCc2c1cnn2-c1ccc(F)cc1F` (stereo not drawn), the B-score is 9 (active).
To `Cc1ccccc1NC(=O)CNc1ccccc1N1CCCCC1` belongs “inactive”; to `COc1cccc(N(CC(=O)NC2CCCC2)C(=O)Cn2nnc(-c3ccc(C)o3)n2)c1`, “inactive”; to `Cc1cc(C)cc(N(CC(=O)NCC2CCCO2)S(=O)(=O)c2c(C)noc2C)c1` (stereo not drawn), “inactive”.
The result for `CCOC(=O)c1cnc(-n2nc(C)cc2C)nc1NNc1cc(C)nc(-c2ccccc2)n1` reads “inactive”; that for `CN(C)/C=C(/C(=O)c1ccc(Cl)cc1)S(=O)(=O)c1ccccc1`, “inactive”; that for `CCOc1cc(NC(=S)NCCCN(C)C)c(OCC)cc1NC(=O)C1CC1`, “inactive”.
For `CCOC(=O)c1cc(C)sc1NC(=O)C1CCC1`, the B-score result is “inactive”.
The result for `Cc1cccc[n+]1CC(=O)c1ccccc1` reads “inactive”.
Regarding `CCOC(=O)CSC1=C(C#N)C(c2sccc2C)CC(=O)N1` (stereo not drawn), the B-score entry was “inactive”.
As to `Cc1ccc(C(=O)c2c(NC(=O)c3ccccc3)sc(C)c2C)cc1`, the B-score is 6 (active).
Turning to `COc1ccc2[nH]c(=O)c(C3c4cc(OC)c(OC)cc4CCN3C(=O)c3ccco3)cc2c1` (stereo not drawn), the B-score result was “inactive”.
In the case of `O=C(O)CCCn1c(=O)c2cccn2c2ccc(F)cc21`, the B-score result is “inactive”.
Consider `Cc1ccccc1Cn1c2ccccc2c2cnn(CC(=O)NCc3ccco3)c(=O)c21`, for which the B-score result is “inactive”.
For `CCCCN(CC)CCNC(=O)CCNC(=O)Cn1ccc2ccccc2c1=O`, the B-score entry was “inactive”.
Take `CCOC(=O)c1cn(CC)c2cc(F)c(F)cc2c1=O`: the B-score result was “inactive”.
As for `COc1ccc(S(=O)(=O)N2CCOCC2)cc1NC(=O)COc1ccccc1`, the B-score entry is “inactive”.
To `O=C(Nc1cccc(Cl)c1)c1cc(S(=O)(=O)N2CCCCC2)c[nH]1` belongs “inactive”; to `O=C(Nc1ccccc1)N1CCN(C(=O)Nc2ccccc2)CC1`, “inactive”; to `COCc1cc(C)n(CC(=O)NCC2CCCO2)c(=O)c1C#N` (stereo not drawn), 6 (active).
The result for `CCN(CC)CCN(C(=O)c1cc(Cl)sc1Cl)c1nc2cc3c(cc2s1)OCO3` reads 7 (active); that for `COc1ccccc1C(=O)NC(=S)NC12CC3CC(CC(C3)C1)C2`, “inactive”.
Turning to `COc1ccc2c3c(c(=O)oc2c1OCC(=O)C(C)(C)C)CCCC3`, the B-score result is “inactive”.
For the compound `COc1ccc(C)cc1NC(=O)CCC(=O)Nc1nnc(C(F)(F)F)s1`, the B-score entry is “inactive”.
To `CCC(C)Sc1nnc(-c2c[nH]c3ccccc23)n1CCOC` (stereo not drawn) belongs “inactive”; to `O=C1C2C3C=CC(C4CC34)C2C(=O)N1c1nccs1` (stereo not drawn), “inactive”.
On to `CCOC(=O)C1CCCN(C(=O)CN(c2ccc(OC)cc2)S(=O)(=O)c2c(C)noc2C)C1` (stereo not drawn), for which the B-score result was “inactive”.
As to `CSCCC(NC(=O)COc1ccccc1)C(=O)OCCOc1ccc(Br)cc1` (stereo not drawn), the B-score entry is “inactive”.
As for `COc1cc(OC)c(S(=O)(=O)Nc2ccccc2C(=O)O)cc1S(=O)(=O)Nc1ccccc1C(=O)O`, the B-score entry was “inactive”.
The result for `CCS(=O)(=O)C1=NSC2=NC(=O)/C(=C\c3cc(C)n(-c4cccc(OC)c4)c3C)C(=N)N21` reads 8 (active); that for `CCN(C(=O)COc1ccc(C(=O)c2ccccc2)cc1)c1ccccc1`, “inactive”; that for `Cc1ccc(SCC(=O)NC(=O)NCc2ccco2)c(C)c1`, “inactive”.
Turning to `COc1cccc(NC(=S)NCc2ccco2)c1`, the B-score result was “inactive”.
As to `Cc1nnc(SC(C(=O)Nc2cc(Cl)cc(Cl)c2)c2ccccc2)[nH]c1=O` (stereo not drawn), the B-score is 8 (active).
The result for `S=C(NCc1ccc(Cl)cc1)NC1CCCCC1` reads “inactive”.
As for `O=C1c2ccccc2C(=O)N1c1cccc2ccccc12`, the B-score result was “inactive”.
Consider `CNC(=O)c1ccsc1NC(=O)c1ccc(S(=O)(=O)N2CCc3ccccc32)cc1`, for which the B-score is 7 (active).
The result for `Cc1ccc(Cl)cc1NC(=O)C1CCCN(c2cnccn2)C1` (stereo not drawn) reads “inactive”; that for `COc1cccc(/C=N/Nc2cc(C)nc(-c3ccccc3O)n2)c1O`, 7 (active); that for `COc1ccccc1CNC(=O)COn1nnc2ccc(S(=O)(=O)N3CCOCC3)cc21`, “inactive”.
Consider `Cc1nc2ccc(C(=O)N3CCN(c4ccccc4)CC3)cc2s1`, for which the B-score entry is “inactive”.
Take `COCCn1cnc2c1c(=O)n(Cc1ccc(Br)cc1)c(=O)n2Cc1ccccc1`: the B-score entry was “inactive”.
On to `COc1ccc(N2CCN(C(=O)Cn3cnc4sc(C)c(S(=O)(=O)N5CCOCC5)c4c3=O)CC2)cc1`, for which the B-score result was “inactive”.
`O=C1OC(OC(=O)c2ccccc2Br)C(N2CCOCC2)=C1Cl` (stereo not drawn): the B-score result is “inactive”.
The result for `Cc1csc(NC(=O)CSc2nnc(-c3cccnc3)o2)n1` reads “inactive”; that for `O=C1c2ccccc2C(=O)c2c1cccc2N1CCN(Cc2ccccc2)CC1`, 6 (active); that for `CC(NC(=O)COC(=O)C1CCN(S(=O)(=O)c2ccccc2C(F)(F)F)CC1)c1ccccc1` (stereo not drawn), “inactive”.
Turning to `O=C(CN1CCCCCC1)NCCN1C(=O)S/C(=C\c2ccccc2Cl)C1=O`, the B-score entry is “inactive”.
Regarding `O=C(NCCc1ccccc1)c1ccc2c(c1)N(Cc1ccccc1)CCS2`, the B-score was 10 (active).
To `CCOC(=O)N1CCN(c2c(NCCCN3CCCC(C)C3)c(=O)c2=O)CC1` (stereo not drawn) belongs “inactive”; to `Cc1ccc(CSc2nc(-c3ccccc3)c(C#N)c(=O)[nH]2)cc1`, “inactive”; to `COc1ccc(CN(C)C(=O)Cc2c[nH]c3ccccc23)c(OC)c1OC`, “inactive”.
Consider `CC(C)(O)C#Cc1ncc(C(F)(F)F)cc1Cl`, for which the B-score entry is “inactive”.
The result for `Cc1ccc(NC(=O)Nc2cccnc2)cc1` reads “inactive”.
Consider `CCOC(=O)N1CCN(C(=O)c2ccc3c(c2)N(Cc2ccc(C)cc2)CCS3)CC1`, for which the B-score entry is “inactive”.
Turning to `CC(C)CC(=O)N1CCN(Cc2ccccc2Br)CC1`, the B-score result is “inactive”.
Regarding `O=C(O)CN1CCN(C(c2ccccc2)c2ccccc2)CC1`, the B-score entry is “inactive”.
For the compound `O=C(CCNC(=O)c1ccc(Br)cc1)NCCCc1ccccc1`, the B-score result is “inactive”.
The result for `Cc1cccc(-n2cc(CN3CCN(C(=O)c4ncn[nH]4)CC3)c(-c3cccc(F)c3)n2)c1` reads 10 (active).
As to `COc1c(N2CCN(C(=S)Nc3ccccc3F)C(C)C2)c(F)cc2c(=O)c(C(=O)O)cn(C3CC3)c12` (stereo not drawn), the B-score result is “inactive”.
To `Cc1nn(C)cc1N1C(=O)c2cccc3c(N)ccc(c23)C1=O` belongs 22 (active).
`C=C(C)CNC(=O)c1ccc(OC2CCN(C(=O)COC)CC2)cc1`: the B-score result is “inactive”.
Regarding `Cc1ccc(N2CCN(S(=O)(=O)c3ccc(F)cc3)CC2)c(C)c1`, the B-score is 7 (active).

For the origin of these results see PubChem BioAssay AID2642 (Johns Hopkins Ion Channel Center, 2010).
